Among the data in PubChem BioAssay are inhibition values, retold here.

Calls of active or inactive are those of the source. How the calls were made is not given here.

One may read the inhibition as the relative decrease from the control value, in per cent.

Chain of Pantothenate synthetase (Mycobacterium tuberculosis (strain ATCC 25618 / H37Rv)) (P9WIL5 whole entry, looked up): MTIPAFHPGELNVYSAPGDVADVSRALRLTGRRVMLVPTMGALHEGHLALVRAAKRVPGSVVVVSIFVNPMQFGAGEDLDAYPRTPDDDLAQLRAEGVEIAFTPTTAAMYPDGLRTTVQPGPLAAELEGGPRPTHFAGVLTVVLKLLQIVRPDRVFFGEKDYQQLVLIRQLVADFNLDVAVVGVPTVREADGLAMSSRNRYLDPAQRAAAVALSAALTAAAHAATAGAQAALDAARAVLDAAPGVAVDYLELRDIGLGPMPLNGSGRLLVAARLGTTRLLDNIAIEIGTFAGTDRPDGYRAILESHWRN

The test addresses Pantothenate synthetase (Mycobacterium tuberculosis (strain ATCC 25618 / H37Rv)) (UniProt P9WIL5). Kind of test: Recombinant Mtb pantothenate synthetase (PanC) inhibitors, coupled enzyme, confirmatory (AID 375).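 Further: 0% = full reaction with vehicle and 100% = no enzyme background.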 The conditions noted are these: coupled enzyme assay; at 10 µM, stronger effect = higher value.
Consider `Cc1cc(C(=O)Nc2c(C)n(C)n(-c3ccccc3)c2=O)c(C)o1`, for which the inhibition was 0% (inactive).

Turning to `Cc1[nH]nc2c1C(c1ccc(F)cc1)C1=C(CC(C)(C)CC1=O)N2` (stereo not given), the inhibition was 11% (inactive). In the case of `C=CCn1c(Cc2cccs2)nnc1SCC(=O)Nc1ccc(OC)c(OC)c1` it was 0% (inactive); in that of `CCSCCNC(=O)c1cc(-n2cnnc2)ccc1Cl`, 0% (inactive); in that of `COc1cc(-c2nnc(SCC(=O)c3cc(C)n(CC4CCCO4)c3C)o2)cc(OC)c1OC` (stereo not given), 0% (inactive). Then `Cc1cc(NC(=O)CSc2nc3c(c(=O)n2Cc2ccccc2)SC(C)C3)no1` (stereo not given), with 0% (inactive). Then `CCn1nccc1C(=O)Nc1nccs1`, with 5% (inactive); and `c1ccc(-n2c(Sc3cnccn3)nnc2-c2cccs2)cc1`, with 0% (inactive); and `COc1ccc(N(CC(=O)O)S(=O)(=O)c2ccc(OC)c(OC)c2)cc1`, with 5% (inactive). Turning to `Cc1cccc(Cn2c(SCCN3CCCCC3)nc3c2c(=O)[nH]c(=O)n3C)c1`, the inhibition is 0% (inactive). Then `C=CCn1c(SCC(=O)Nc2ccccc2OC)nnc1-c1ccco1`, with 4% (inactive); and `CC1=C(C(N)=O)C(c2ccccn2)n2nc(SCc3ccccc3)nc2N1` (stereo not given), with 0% (inactive). Then `Cc1ccc(NC(=O)CCC(=O)OCC(F)(F)C(F)F)cc1`, with 0% (inactive); and `Cc1onc(-c2ccccc2)c1C(=O)N1CCN(C(=O)c2ccco2)CC1`, with 0% (inactive); and `Nc1ncnc2nc(Sc3ccc(Cl)cc3)[nH]c12`, with 0% (inactive). Then `O=C(Nc1ccccn1)NC(C(F)(F)F)C(F)(F)F`, with 0% (inactive). For the compound `Cc1ccc(N2C(N)=NC(N)=NC23CCCC3)c(C)c1`, the inhibition was 3% (inactive). In the case of `Cc1c(C)c2cc(Cl)c(O)c(CN3CCCCC3)c2oc1=O`, the inhibition is 1% (inactive). In the case of `CC(=O)c1c(C)nn(C(C)CC(=O)O)c1C` (stereo not given) it was 0% (inactive). As to `CCOC(=O)N1CCN(CCC(=O)c2ccc(Cl)cc2)CC1`, the inhibition was 2% (inactive). Then `COc1ccc(NC(=O)CSc2ccccn2)cc1OC`, with 0% (inactive); and `CCCCS(=O)(=O)NC1=NCN(CCOC(=O)c2ccccc2)CN1`, with 0% (inactive); and `CC(C)OC(=O)CSc1nc2cccnc2n1C1CCCCC1`, with 4% (inactive). In the case of `O=C(Nc1ncc2c(n1)CC(c1ccccc1)CC2=O)c1ccco1` (stereo not given), the inhibition was 3% (inactive). `Cc1ccccc1N1OC2C(=O)N(c3ccc(F)cc3)C(=O)C2C1c1ccccn1` (stereo not given): the inhibition is 3% (inactive).

Consider `O=C(Nc1nc(-c2ccc(S(=O)(=O)N3CCCCCC3)cc2)cs1)c1cccs1`, for which the inhibition is 0% (inactive).

On to `CCCCCCCCNC(C)C(O)c1ccc(SC(C)C)cc1` (stereo not given), for which the inhibition is 0% (inactive). `O=C(Nc1ccc(N2CCOCC2)c(F)c1)c1ccncc1`: the inhibition is 0% (inactive). As for `C[C@@H]1CCC[C@H](C)N1NC(=O)c1ccc(Cl)c(S(N)(=O)=O)c1`, the inhibition is 0% (inactive). Turning to `Cc1occc1-c1nc(-c2ccncc2)no1`, the inhibition is 3% (inactive). In the case of `O=S(=O)(NCC1CCCO1)c1cccc(C(F)(F)F)c1` (stereo not given) it was 0% (inactive).

For `COCCCN(C(C)=O)c1nc(-c2ccccc2)cs1`, the inhibition is 0% (inactive). Then `CCN(CC)C(=O)CSC1=C(C#N)C(c2ccco2)C(C(=O)OCCOC)=C(C)N1` (stereo not given), with 0% (inactive); and `O=c1c(-c2ccccc2)coc2c(CN3CCOCC3)c(O)ccc12`, with 6% (inactive).

As to `Cc1cc(Cl)ccc1OCCCC(=O)NO`, the inhibition was 0% (inactive). On to `Cc1oc2nc(SCCCC(=O)NCCCO)nc(N)c2c1C`, for which the inhibition is 2% (inactive).

With `COc1ccc(CN(C(=O)c2cccs2)c2nccs2)cc1OC`, the inhibition was 3% (inactive). On to `CC(=O)OCC(=O)[C@H]1CC[C@H]2[C@@H]3CCC4=CC(=O)CC[C@]4(C)[C@H]3CC[C@]12C`, for which the inhibition was 1% (inactive). Then `Cc1cc(C)nc(SCc2csc(N)n2)n1`, with 1% (inactive). On to `Cn1cnc(S(=O)(=O)NCc2cccs2)c1`, for which the inhibition was 0% (inactive).
